Bioassay records from PubChem.
A selection: hits, their analogues and other compounds. The true share with any hit is near 27%.
CYP2C19 act = human CYP2C19 activators, primary screen, biochemical, luminescence | Cytochrome P450 2C19 (Homo sapiens), P33261 | recombinant CYP2C19, luciferin-H EGE luminescence; stronger effect = higher value; 0 = fully inhibited enzyme, 1 = untreated enzyme | activation factor at 5 µM | 96,000 tested, under 10 active;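 active = activation factor of at least 2 at 5 µM in the primary screen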
Target sequence (P33261 whole entry, looked up): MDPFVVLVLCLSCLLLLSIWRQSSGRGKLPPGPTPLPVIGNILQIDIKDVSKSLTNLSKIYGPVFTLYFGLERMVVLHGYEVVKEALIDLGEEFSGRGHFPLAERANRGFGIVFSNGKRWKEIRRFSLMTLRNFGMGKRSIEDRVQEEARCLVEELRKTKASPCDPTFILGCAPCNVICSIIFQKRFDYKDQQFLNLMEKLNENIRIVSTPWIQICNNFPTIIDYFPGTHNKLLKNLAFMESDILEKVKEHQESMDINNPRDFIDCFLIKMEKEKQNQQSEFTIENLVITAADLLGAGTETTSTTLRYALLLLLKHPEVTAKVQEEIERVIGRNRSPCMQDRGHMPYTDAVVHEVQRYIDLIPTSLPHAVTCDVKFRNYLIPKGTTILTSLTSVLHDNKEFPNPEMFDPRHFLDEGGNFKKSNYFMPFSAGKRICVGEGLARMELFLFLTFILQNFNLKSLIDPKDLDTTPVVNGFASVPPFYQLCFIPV
sEH inhibitor = soluble epoxide hydrolase inhibitors, primary screen, biochemical, human sEH; Bifunctional epoxide hydrolase 2 (Homo sapiens), P34913; recombinant human sEH enzymatic activity assay; inhibition, % at 2 µM; 91,000 compounds, 0.34% hits; AID 707, 2007; in the data active = inhibition above about 80%
CYP2C9 inh = blockers of cytochrome P450 2C9 activity – biochemical, luminescence, ADME assay, primary screen | 96,000 compounds, 20% hits | P11712 | inhibition, % at 5 µM | CYP2C9 Supersomes, luciferin-H conversion;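 active = blocking of liver enzyme CYP2C9 beyond about 50% at 5 µM, limit read from the data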
CYP2C9 activ = human CYP2C9 activators, primary screen, biochemical, luminescence; activation factor at 5 µM; AID 1024, 2008; recombinant CYP2C9, luciferin-H conversion; stronger effect = higher value; factor 1 = untreated enzyme, 0 = blocked; 96,000 compounds, 1.4% hits;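 active = activation factor of 2 or more for CYP2C9 at a 5 µM dose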
CYP2C19 inhib = blockers of cytochrome P450 2C19 activity – biochemical, luminescence, ADME assay, primary screen; P33261; CYP2C19 Supersomes, luciferin-H EGE luminescence, 30 min; inhibition, % at 5 µM; 96,000 compounds, 21% hits;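 active = CYP2C19 inhibition above a set limit at 5 µM in the primary screen, cut at about 50% in these data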
sEH act = soluble epoxide hydrolase activators, primary screen, biochemical, human sEH; 91,000 compounds, 0.04% hits; Bifunctional epoxide hydrolase 2 (Homo sapiens), P34913; purified human sEH enzymatic activity, activator screen; activation, % at 2 µM; in the data active = activation above about 37%
Hits are given with their value; . = inactive; / = no result given.

SMILES	CYP2C19 act	sEH inhibitor	CYP2C9 inh	CYP2C9 activ	CYP2C19 inhib	sEH act
Nc1nc(Cl)cc(N2CCC(c3cc(-c4ccc(Cl)cc4Cl)n[nH]3)CC2)n1	.	.	.	.	.	.
COCC(C)NC(=O)c1cc(-c2ccccc2OC)on1 (stereo not drawn)	.	.	.	2.5	.	.
COC(=O)c1ccc2c(=O)n(CCCCCC(=O)NCc3ccccc3)c(=O)[nH]c2c1	.	.	51.2	.	.	.
Cc1ccc2c(c1)NC(=O)C(CC(=O)NCc1cccnc1)O2 (stereo not drawn)	.	/	.	.	.	/
CCn1c(SCC(=O)Nc2nc3ccc(C)cc3s2)nc2c(c1=O)SC(C)C2 (stereo not drawn)	.	.	77	.	69	.
CCOC(=O)Cn1c(=O)oc2cc(S(=O)(=O)N(CCN(C)C)Cc3ccccc3)ccc21	.	.	.	.	.	.
Cc1cc(N)n2ncc(-c3cccc(Br)c3)c2n1	.	.	71.5	.	.	.
CCNC(=O)NC(=O)C(C)SCc1ccccc1C (stereo not drawn)	.	.	.	.	67	.
Cn1c(Oc2ccc(Cl)cc2)c(C=O)c2ccccc21	.	.	.	.	58	.
CCOc1ccc(-n2cc(C(=O)N3CCCCCC3)c3cc(OC)c(OC)cc3c2=O)cc1	.	.	.	.	.	.
Cc1cc(C(=O)CSc2nncs2)c(C)n1-c1c(C)n(C)n(-c2ccccc2)c1=O	.	.	.	.	.	.
O=C(NC(Cc1ccc2c(c1)OCO2)C(=O)NC(Cc1ccccc1)C(=O)O)c1ccccc1 (stereo not drawn)	.	.	.	.	.	.
COC(=O)C1CCN(CC(=O)Nc2sc3c(c2C#N)CCC3)CC1	.	.	.	.	.	.
Cn1c(=O)c2c(ncn2CC(=O)N2CCN(c3ccc(F)cc3)CC2)n(C)c1=O	.	.	78	.	.	.
COc1ccc(N(CC(=O)NN=C2CCCCCCC2)S(=O)(=O)c2ccccc2)cc1Cl	.	.	.	.	.	.
COC(=O)C1=C(N)Oc2cc(C)n(Cc3ccccc3)c(=O)c2C1c1ccccc1 (stereo not drawn)	.	.	74.8	.	.	.
CCOc1ccc(OCC)c(NC(=O)C2CCN(S(=O)(=O)c3cccnc3)CC2)c1	.	.	.	.	55	.
O=C(CSc1ccccc1)Nc1ccncc1	.	.	85.3	.	89.7	.
COC(=O)c1nc2n(n1)C(c1cccc(Cl)c1)C1=C(CC(C)(C)CC1=O)N2 (stereo not drawn)	.	/	.	.	.	/
COC(=O)CN1CCN(C(=O)c2ccc(F)cc2)c2ccccc2C1	.	.	.	.	53	.
CCc1ccc(C(=O)NCc2cccs2)s1	.	/	.	.	79.7	/
Cc1cccc(NC(=S)NNC(=O)c2csc3c2CCCC3)c1	.	.	.	.	.	.
O=C(c1cnc(N2CCN(c3ncccn3)CC2)c2ccccc12)N1CCN(c2ccccn2)CC1	.	.	80	.	68	.
COc1ccc(-n2nc3c(c2NC(=O)c2cc(Br)ccc2Cl)CS(=O)C3)cc1 (stereo not drawn)	.	.	.	.	.	.
Cc1cnc(NC(=O)C(C)N2C(=O)C3CC=CCC3C2=O)s1 (stereo not drawn)	.	.	.	.	.	.
SMILES	CYP2C19 act	sEH inhibitor	CYP2C9 inh	CYP2C9 activ	CYP2C19 inhib	sEH act
CC1CCCCN1C(=O)CSc1nnc(-c2c[nH]c3ccccc23)o1 (stereo not drawn)	.	/	.	.	78.6	/
Cc1ccc(C2Nc3ccc4ccccc4c3C3=C2C(=O)CC(C)(C)C3)o1 (stereo not drawn)	/	.	/	/	/	.
Cc1nn(-c2ccccc2)c2c1C1(C(=O)N(C(C)C)c3ccccc31)C(C#N)=C(N)O2 (stereo not drawn)	.	.	.	.	.	.
COc1cc2[nH]c(=O)c(C(=O)NCCCN3CCCCC3)c(O)c2cc1OC	.	.	.	.	52.4	.
COc1ccc(-c2nnc(-c3ccc(OCC(C)C)cc3)o2)cc1	.	.	.	.	.	.
CCN(CC)S(=O)(=O)c1ccc2c(c1)C(=NO)c1cc(S(=O)(=O)N(CC)CC)ccc1-2	/	.	/	/	/	.
Cc1nnc(NC(=O)CC(CN(C)S(=O)(=O)c2ccccc2)c2ccccc2)s1 (stereo not drawn)	.	.	.	.	69.6	.
CCOC(=O)c1[nH]c2ccccc2c1CCCN1C(=O)c2ccccc2C1=O	.	.	85.9	.	78.7	.
CCCOc1ccc(CSc2nnc(CCC)n2N)cc1	.	.	54.7	.	66.0	.
O=C(Nc1ccc(N2CCN(C(=O)c3cccs3)CC2)c(Cl)c1)c1ccco1	.	.	54.2	.	.	.
COc1ccc(C(=O)c2ccc(OC)c(OC)c2)cc1OC	.	.	.	.	.	.
Cc1nc2ccccc2c(=O)n1/N=C/c1cn(-c2ccccc2)nc1-c1cccs1	.	.	98	.	80	.
O=C1C(=O)N(CCCn2ccnc2)C(c2cccnc2)/C1=C(/O)c1ccccc1 (stereo not drawn)	/	.	/	/	/	.
COCCN1Cc2cccc(C(=O)NC(C)c3cccs3)c2C1=O (stereo not drawn)	.	.	.	.	63.3	.
CCc1nc2oc3ccccc3c(=O)c2c(=O)n1-c1ccccc1	.	.	.	.	.	.
O=C(CN1C(=O)NC2(CCCCCC2)C1=O)Nc1ccc(S(=O)(=O)N2CCOCC2)cc1	.	.	.	.	.	.
Cc1cc(NC2CCCCC2)nc(N2CCOCC2)n1	.	.	.	.	.	.
CC(=O)NC(Cc1c[nH]c2ccccc12)C(=O)NCc1ccc2c(c1)OCO2 (stereo not drawn)	.	.	.	.	.	.
COC(=O)c1cc(C)sc1NC(=O)c1cccnc1	.	.	.	.	.	.
COc1ccc(-c2cc(C(=O)N/N=C/c3ccc4c(c3)OCO4)c3ccccc3n2)c(OC)c1	.	.	88	.	66	.
Cc1ccc(Cc2c(C)nc3nc(SCC(=O)NCc4ccco4)nn3c2C)cc1	.	.	55.9	.	.	.
c1ccc(-c2onc3cc4c(cc23)OCCO4)cc1	.	/	54	.	50	/
Cn1c(N)c(C(=O)COC(=O)c2ccco2)c(=O)n(C)c1=O	.	.	.	.	.	.
COc1ccc(Cl)cc1NC(=O)C/C(C)=N/NC(=O)CC#N	.	.	.	.	.	.
C=CCn1c(SCC(=O)N2CCOCC2)nc2sc3c(c2c1=O)CCCC3	.	.	80	.	71	.
S=C(Nc1ccccc1)Nc1cc(Cl)ccc1Oc1ccccc1	.	.	94.7	.	96.0	.
COc1ccccc1-c1noc(-c2cccs2)n1	.	.	.	.	.	.
COc1ccc2[nH]c3c(NCc4ccco4)ncnc3c2c1	.	.	.	.	.	.
CCCC(CCC)C(=O)NNc1cc(=O)c2c(=O)n(C)c(=O)n(C)c2[nH]1	.	.	.	.	.	.
Cc1ccc(S(=O)(=O)N2CCOCC2)cc1C(=O)N1c2ccccc2Sc2ccccc21	.	.	61	.	.	.
